# According to PubChem BioAssay AID1563 (The Scripps Research Institute Molecular Screening Center, 2009):
# This is one part of the list. A number with no mark means an inactive call. Active and inactive are the calls of the source. Cut-off read from the data, not from the text of the source: active = activation above about 21%; inactive = the rest.
# Biological target: Sphingosine 1-phosphate receptor 1 (Homo sapiens) (UniProt P21453)
# Test: S1P1 receptor agonists, human, counter-screen for S1P4 agonist project, cell-based (AID 1563);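 note: 0% = vehicle wells and 100% = reference agonist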
# Conditions: S1P1 agonist cell-based assay, at 4.98 µM, hits give high values
# Sphingosine 1-phosphate receptor 1 (Homo sapiens), sequence (P21453 whole entry, looked up): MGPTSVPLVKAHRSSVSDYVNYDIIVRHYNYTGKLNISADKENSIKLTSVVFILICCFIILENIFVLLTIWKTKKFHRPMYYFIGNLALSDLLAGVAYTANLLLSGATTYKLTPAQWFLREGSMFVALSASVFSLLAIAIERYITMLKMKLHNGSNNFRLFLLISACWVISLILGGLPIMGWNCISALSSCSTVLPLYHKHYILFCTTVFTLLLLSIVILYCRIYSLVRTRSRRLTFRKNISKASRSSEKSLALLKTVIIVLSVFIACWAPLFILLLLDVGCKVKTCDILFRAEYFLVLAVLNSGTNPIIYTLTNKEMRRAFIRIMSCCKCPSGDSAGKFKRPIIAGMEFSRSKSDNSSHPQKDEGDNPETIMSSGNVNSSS
row,Structure (SMILES),activation
1,O=C(COC(=O)Cc1ccc(F)cc1)Nc1cc(S(=O)(=O)N2CCOCC2)ccc1N1CCCC1,5.34%
2,O=C(CSc1ccc(-c2ccc(F)cc2)nn1)Nc1ccc2c(c1)OCCO2,-2.21%
3,Cc1ccc(NC(=O)Nc2ccccc2)c(Br)c1,5.03%
4,N/C(=N\OC(=O)Cc1ccc([N+](=O)[O-])cc1)c1ccccn1,-7.04%
5,COC(=O)CNC(=O)C(CCSC)NC(C)=O (configuration not stated),-8.17%
6,CCC(C)NC(=O)C1c2ccccc2Oc2ccccc21 (configuration not stated),0.8%
7,CC(Oc1ccc(Br)cc1Br)C(=O)NC1CCCC1 (configuration not stated),-6.64%
8,Cc1cc(C)c(C#N)c(SCC(=O)NN2CC(=O)N(c3ccccc3F)CC2=O)n1,-4.8%
9,CCOc1ccc(-c2nnc(-c3ccco3)o2)cc1,2.5%
10,Cc1cc(NC(=O)c2cc(-c3cccs3)on2)nn1Cc1ccc(Cl)cc1,4.89%
11,CC(=O)Nc1ccc(SCC(=O)Nc2ccccc2Oc2ccccc2)cc1,-3.81%
12,COc1ccc(C2CC(c3cccs3)=NN2c2ccc(F)cc2)cc1OC (configuration not stated),16.6%
13,COc1ccc(N2C(=O)C(Cc3ccccc3)NC2=S)cc1 (configuration not stated),-2.28%
14,CNC(=O)c1[nH]cnc1C(=O)N[C@@H](CC(C)C)C(=O)OCc1ccccc1,11.4%
15,CCC(=O)/C(=C(/O)c1ccccc1)c1nc2ccccc2[nH]1,-4.01%
16,CCCCCNC(=O)c1cccnc1SCC(=O)Nc1ccccc1OC,1.32%

row,Structure (SMILES),activation
1,CC1CCCC(NC(=O)COC(=O)[C@@H]2CC(O)CN2S(=O)(=O)c2ccc3c(c2)OCCO3)C1C (some centres not stated),-5.42%
2,O=[N+]([O-])c1cccc(Nc2c3ccccc3nc3ccccc23)c1,11.6%
3,COc1ccc(-n2c(C)cc(C(=O)CN3C(=O)NC4(CCc5ccccc54)C3=O)c2C)cc1 (configuration not stated),1.51%
4,O=C(CSc1nncn1-c1cccnc1)N1CCOCC1,2.75%
5,COc1ccc(C2CC(c3cccs3)=NN2c2ccccc2)cc1 (configuration not stated),43.8% (active)
6,COC(=O)[C@@H]1CC[C@H](C)[C@@H](c2ccc(C)cc2)N1C(=O)c1ccc(/C=N/O[C@H](C)c2cn([C@@H]3COC[C@H]3O)nn2)cc1,-3.45%
7,CCn1c(CNC(=O)c2ccc(OC)c(OC)c2)nnc1SCC(=O)Nc1ccccc1,0.73%
8,CC(C)C(c1nnnn1C(C)(C)C)N1CCN(Cc2cccnc2)CC1 (configuration not stated),-9.51%
9,CSc1sc(C(=O)NNC(=O)c2ccc(Cl)cc2)c2c1C=CCC2,2.26%
10,Cc1cc(C)nc(N(C#N)CC(=O)Nc2ccccc2)n1,0.75%
11,CC(=O)Nc1ccccc1NC(=O)c1cc(C)cc(C)c1,-9.63%
12,Cc1noc(C)c1COC(=O)COc1ccc(-c2ccccc2)cc1,0.9%
13,O=C(COC(=O)c1cc([N+](=O)[O-])ccc1NCc1ccccc1)NC1CCCCC1,-7.16%
14,COc1ccccc1CNC(=O)CNC(=O)c1cn(-c2ccccc2OC)c(=O)c2ccccc12,-2.71%
15,C=CCn1c(SCn2nnc3ccccc3c2=O)nnc1-c1ccc(Cl)cc1,-1.97%
16,O=C(CSc1nnc(Nc2ccccc2)s1)Nc1cccnc1Cl,-2.54%
